# Laboratory results: PubChem BioAssay (NCATS)
# Values without a mark were called inactive. Records with an inconclusive call do not appear. A call without a number means that no potency is given here. Active and inactive are the calls of the source. Unless noted, calls come from the whole dose curve; as a rule, active = well fitted curve in the direction sought with a large enough effect; inconclusive = small, poorly fitted or top-dose-only effect, or another doubt; inactive = no such curve, though single readings can be large; an effect the other way counts as inactive or inconclusive.
# Legend:
# [1] = molecular target: Voltage-gated inwardly rectifying potassium channel KCNH2 (Homo sapiens) (UniProt Q12809); experiment: qHTS Assay for Small Molecule Inhibitors of the Human hERG Channel Activity (AID 588834);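 note: lower thallium flux fluorescence means stronger hERG block; nearly all actives have a fitted effect of over 50% in size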; note: potency is the fitted concentration of half-maximal effect; for activity change, negative = inhibition: top concentration of the series differs between compounds
# In short: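 Thallium-flux (FluxOR) read-out on FDSS: fluorescence read 10 s before and 2 min after stimulation buffer. hERG-BacMam-transduced U2OS cells, compound exposure about 10 min. AC50 by standard Hill equation.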
# [2] = molecular target: Peroxisome proliferator-activated receptor delta (Homo sapiens) (UniProt Q03181); experiment: qHTS assay for small molecule agonists of peroxisome proliferator-activated receptor delta signaling (AID 588534; calls by dose curve)
# In short: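 Agonist-mode beta-lactamase reporter readout (CCF4 dye, 2 h at RT) after 18 h at 37 °C exposure to a titration; Hill-equation fitting gave EC50 and maximal response.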
# [3] = molecular target: Peroxisome proliferator-activated receptor alpha (Homo sapiens) (UniProt Q07869); experiment: qHTS assay for small molecule agonists of the peroxisome proliferator-activated receptor alpha (PPARalpha) signaling pathway (AID 651778); details: PathHunter PPARalpha complementation, chemiluminescence, 6 h; active compounds read high
# In short: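 Chemiluminescence from complemented enzyme reported PPARalpha activation in cells after 6 hr of compound treatment at 37 C. The detection reagent was incubated for 60 min at room temperature, and compounds were scored as agonists.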
# [4] = qHTS assay for small molecule agonists of the antioxidant response element (ARE) signaling pathway measured by Nrf2-dependant transcriptional activity (AID 720636; active = well fitted curve in the direction sought with a large enough effect in the repeat runs; an effect the other way counts as inactive or inconclusive;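 note: HepG2 cells with an ARE-driven luciferase reporter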)
# In short: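 Reporter gene assay, HepG2 ARE-luc: 16 hr compound, 37 C, 5% CO2; read-out luciferase luminescence.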
# [5] = qHTS assay for small molecule agonists of the antioxidant response element (ARE) signaling pathway measured by Nrf2-dependant transcriptional activity - cell viability counter screen (AID 720653; active = well fitted curve in the direction sought with a large enough effect in the repeat runs; an effect the other way counts as inactive or inconclusive); details: ARE-bla HepG2 viability, CellTiter-Glo ATP luminescence, 16 h; active compounds read low
# In short: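 Cytotoxicity counter screen: intracellular ATP quantified by CellTiter-Glo luminescence in the same ARE-bla HepG2 plates, after 16 h compound exposure and a 2 h beta-lactamase substrate step.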
# [6] = qHTS assay for cell viability of HEK293 cells (AID 743288); details: ATP luminescence (CellTiter-Glo), 18 h; max response: active compounds read low; note: nearly all actives have a fitted effect of over 50% in size
# In short: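 ATP luminescence (CellTiter-Glo) reports metabolically competent cell number after parental HEK293 cells, 2,000/well, were treated with DMSO-dissolved compounds for 18 h at 37 C; reagent incubation 30 min, room temperature.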
# [7] = qHTS assay for cell viability of the p53RE-bla HCT-116 cell line (AID 743292); note: nearly all actives have a fitted effect of over 55% in size
# In short: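 Readout: CellTiter-Glo luminescence after 30 min RT. Treatment: compounds in DMSO, 16 h, 37 C. Cells: CellSensor p53RE-bla HCT-116, 4,000/well, preincubated 5 h.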
# [8] = molecular target: Nuclear receptor subfamily 1 group I member 3 (Homo sapiens) (UniProt Q14994); experiment: Primary qHTS for antagonist of constitutive androstane receptor (CAR) against the NCATS DSHEA and TCM libraries (AID 1794836);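 note: HepG2 cells stably expressing hCAR with CYP2B6 luciferase reporter stimulated by CITCO; series mostly up to about 40 µM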
# In short: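 Antagonist mode: CAR reporter luminescence (ONE-Glo) in HepG2-CYP2B6-hCAR cells stimulated with 48 uM CITCO (final) over 24 h at 37 C, compounds titrated; viability read first by CellTiter-Fluor fluorescence.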
# [9] = KB-8-5-11 P-gp reporter qHTS against the NCATS DSHEA and TCM libraries (AID 1919977)
# In short: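 CellTiter-Glo luminescence after ~72 h exposure at 37C gave viability of KB-8-5-11 cells, the P-gp-overexpressing subline. Substances were titrated; colchicine was omitted from assay medium.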
# Chain of Nuclear receptor subfamily 1 group I member 3 (Homo sapiens) (Q14994 whole entry, looked up): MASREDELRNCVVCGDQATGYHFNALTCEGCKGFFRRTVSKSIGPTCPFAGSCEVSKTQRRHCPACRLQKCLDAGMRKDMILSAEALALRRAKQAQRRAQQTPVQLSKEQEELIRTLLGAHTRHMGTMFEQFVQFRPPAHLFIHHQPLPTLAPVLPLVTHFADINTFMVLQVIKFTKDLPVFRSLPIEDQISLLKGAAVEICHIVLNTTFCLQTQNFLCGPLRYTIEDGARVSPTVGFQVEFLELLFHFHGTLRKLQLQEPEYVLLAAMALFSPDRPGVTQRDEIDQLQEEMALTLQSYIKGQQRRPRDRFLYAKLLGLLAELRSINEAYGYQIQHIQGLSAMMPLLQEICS
# Chain of Voltage-gated inwardly rectifying potassium channel KCNH2 (Homo sapiens) (Q12809 whole entry, looked up): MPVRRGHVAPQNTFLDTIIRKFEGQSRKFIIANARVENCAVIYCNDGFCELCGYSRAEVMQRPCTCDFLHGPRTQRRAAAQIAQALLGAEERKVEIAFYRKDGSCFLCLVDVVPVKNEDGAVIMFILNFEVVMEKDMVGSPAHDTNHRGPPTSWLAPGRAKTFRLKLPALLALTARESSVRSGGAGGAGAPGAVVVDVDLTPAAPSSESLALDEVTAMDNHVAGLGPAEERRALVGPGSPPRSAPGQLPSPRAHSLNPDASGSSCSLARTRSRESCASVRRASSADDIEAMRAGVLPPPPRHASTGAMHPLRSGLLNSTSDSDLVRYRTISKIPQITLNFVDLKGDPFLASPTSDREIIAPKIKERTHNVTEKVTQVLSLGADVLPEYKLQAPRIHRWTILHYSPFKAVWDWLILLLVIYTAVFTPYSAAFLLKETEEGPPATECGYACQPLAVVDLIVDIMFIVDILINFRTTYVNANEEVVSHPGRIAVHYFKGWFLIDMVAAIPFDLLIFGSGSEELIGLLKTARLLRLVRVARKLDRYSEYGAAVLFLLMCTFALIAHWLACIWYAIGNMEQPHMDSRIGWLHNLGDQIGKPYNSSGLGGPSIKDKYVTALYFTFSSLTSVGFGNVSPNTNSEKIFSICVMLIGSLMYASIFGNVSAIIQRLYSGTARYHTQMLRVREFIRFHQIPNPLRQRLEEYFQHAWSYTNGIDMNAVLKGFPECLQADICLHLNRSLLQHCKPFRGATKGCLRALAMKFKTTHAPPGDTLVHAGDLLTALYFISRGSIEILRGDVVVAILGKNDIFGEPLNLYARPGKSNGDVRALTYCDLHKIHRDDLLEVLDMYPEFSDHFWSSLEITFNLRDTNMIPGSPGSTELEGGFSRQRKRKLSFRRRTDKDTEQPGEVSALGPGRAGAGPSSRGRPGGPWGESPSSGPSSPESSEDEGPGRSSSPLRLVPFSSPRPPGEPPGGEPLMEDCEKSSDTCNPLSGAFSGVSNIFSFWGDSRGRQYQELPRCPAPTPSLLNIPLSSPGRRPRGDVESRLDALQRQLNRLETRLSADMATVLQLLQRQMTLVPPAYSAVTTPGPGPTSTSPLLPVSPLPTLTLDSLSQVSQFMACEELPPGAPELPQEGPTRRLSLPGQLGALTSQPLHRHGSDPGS
# Chain of Peroxisome proliferator-activated receptor delta (Homo sapiens) (Q03181 whole entry, looked up): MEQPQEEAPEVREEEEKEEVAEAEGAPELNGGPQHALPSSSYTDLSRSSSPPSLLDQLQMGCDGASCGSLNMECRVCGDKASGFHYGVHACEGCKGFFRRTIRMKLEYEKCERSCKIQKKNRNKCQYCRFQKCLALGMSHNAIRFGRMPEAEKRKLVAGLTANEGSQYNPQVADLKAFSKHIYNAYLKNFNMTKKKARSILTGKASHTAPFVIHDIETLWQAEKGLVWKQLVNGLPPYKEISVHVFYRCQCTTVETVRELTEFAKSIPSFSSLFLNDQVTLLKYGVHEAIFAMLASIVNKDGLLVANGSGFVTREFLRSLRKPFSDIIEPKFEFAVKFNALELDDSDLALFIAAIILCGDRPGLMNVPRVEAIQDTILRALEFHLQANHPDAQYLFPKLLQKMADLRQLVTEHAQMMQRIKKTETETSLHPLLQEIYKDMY
# Chain of Peroxisome proliferator-activated receptor alpha (Homo sapiens) (Q07869 whole entry, looked up): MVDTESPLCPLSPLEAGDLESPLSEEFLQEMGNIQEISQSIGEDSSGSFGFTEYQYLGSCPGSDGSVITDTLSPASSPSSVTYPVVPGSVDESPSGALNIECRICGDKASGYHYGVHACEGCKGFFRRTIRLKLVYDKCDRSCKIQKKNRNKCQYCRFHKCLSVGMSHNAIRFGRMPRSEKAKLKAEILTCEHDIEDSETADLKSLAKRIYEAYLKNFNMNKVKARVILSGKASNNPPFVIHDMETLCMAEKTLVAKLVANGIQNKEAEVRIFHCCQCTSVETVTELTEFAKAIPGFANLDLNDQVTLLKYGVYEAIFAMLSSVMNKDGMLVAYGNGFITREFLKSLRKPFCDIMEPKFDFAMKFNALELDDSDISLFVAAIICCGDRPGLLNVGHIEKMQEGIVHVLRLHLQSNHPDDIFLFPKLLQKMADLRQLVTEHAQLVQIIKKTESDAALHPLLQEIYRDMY
structure (smiles),measurement,setting,value
CCCCN1C2CCC1CC(OC(c1ccc(F)cc1)c1ccc(F)cc1)C2 (configuration not stated),Potency,[1],89.1 nM (active)
O=C(O)C1C2CCC(O2)C1C(=O)O (configuration not stated),outcome,[2],inactive
same,max response,[3],-0.146%
same,outcome,[4],inactive
same,max response,[5],-12.2%
same,max response,[6],-14.9%
same,Potency,[7],inactive
C[C@H]1C2Cc3ccc(O)cc3[C@]1(C)CCN2CC1CC1,Potency,[1],inactive
Oc1ccc2c3c1O[C@H]1[C@@H](O)CC[C@@]4(O)C(C2)N(CC2CCC2)CCC314 (some centres not stated),Potency,[1],5010 nM (active)
COC(=O)C(N)CCCN=C(N)N[N+](=O)[O-] (configuration not stated),Potency,[1],inactive
CCCN(CCC)[C@@H]1CCc2c(F)ccc(O)c2C1,Potency,[1],inactive
Oc1cccc(O)c1O,outcome,[2],inactive
same,Potency,[8],inactive
same,Potency,[9],inactive
O=C(/C=C/c1ccc(O)c(O)c1)O[C@@H]1CC(O)(C(=O)O)C[C@@H](OC(=O)/C=C/c2ccc(O)c(O)c2)C1O (some centres not stated),Potency,[8],inactive
same,Potency,[9],inactive
O=C(OC[C@H]1O[C@@H](OC(=O)c2cc(O)c(O)c(O)c2)[C@H](OC(=O)c2cc(O)c(O)c(O)c2)[C@@H](OC(=O)c2cc(O)c(O)c(O)c2)[C@@H]1O)c1cc(O)c(O)c(O)c1,Potency,[8],inactive
same,Potency,[9],inactive
C=C1C[C@@]23CC[C@H]4[C@@](C)(CCC[C@@]4(C)C(=O)O[C@@H]4O[C@H](CO)[C@@H](O)[C@H](O)[C@H]4O[C@@H]4O[C@H](CO)[C@@H](O)[C@H](O)[C@H]4O)[C@@H]2CC[C@]1(O[C@@H]1O[C@H](CO)[C@@H](O)[C@H](O)[C@H]1O[C@@H]1O[C@H](CO)[C@@H](O)[C@H](O)[C@H]1O)C3,Potency,[8],inactive
same,Potency,[9],inactive
O[C@@H]1[C@@H](O)[C@H](OC/C=C/c2ccccc2)O[C@H](CO[C@@H]2OC[C@H](O)[C@H](O)[C@H]2O)[C@H]1O,Potency,[8],inactive
same,Potency,[9],inactive
C[C@@H]1OC(O[C@H]2[C@H](O)[C@@H](O)[C@H](OC[C@H]3O[C@@H](OC(=O)[C@]45CCC(C)(C)C[C@@H]4C4=CCC6[C@@]7(C)CC[C@H](OC8OC[C@H](O)[C@H](O)[C@H]8OC8O[C@@H](C)[C@H](O)[C@@H](O)[C@H]8O)[C@@](C)(CO)C7CC[C@@]6(C)[C@]4(C)CC5)[C@H](O)[C@@H](O)[C@@H]3O)O[C@@H]2CO)[C@H](O)[C@H](O)[C@H]1O (some centres not stated),Potency,[8],inactive
same,Potency,[9],inactive
COc1cc2c(cc1O)CC1NCCc3cc(OC)c(OC)c-2c31 (configuration not stated),Potency,[8],inactive
same,Potency,[9],inactive
C=C1C[C@@]23CC[C@H]4[C@@](C)(CCC[C@@]4(C)C(=O)O[C@@H]4O[C@H](CO)[C@@H](O)[C@H](O)[C@H]4O)[C@@H]2CC[C@]1(O[C@@H]1O[C@H](CO)[C@@H](O)[C@H](O[C@@H]2O[C@H](CO)[C@@H](O)[C@H](O)[C@H]2O)[C@H]1O[C@@H]1O[C@@H](C)[C@H](O)[C@@H](O)[C@H]1O)C3,Potency,[8],inactive
same,Potency,[9],inactive
COC(=O)C1=CO[C@@H](C)[C@H]2CN3CCc4c([nH]c5ccccc45)[C@@H]3C[C@H]12,Potency,[8],inactive
same,Potency,[9],inactive
Oc1cc(O)c2c(c1)O[C@@H](c1cc(O)c(O)c(O)c1)[C@H](O)C2,Potency,[8],inactive
same,Potency,[9],inactive
CC(C)(O)[C@@H]1CC[C@](C)([C@@H]2[C@H](O)C[C@]3(C)C4C[C@@H](O[C@H]5O[C@@H](CO)[C@H](O)[C@@H](O)[C@@H]5O)C5C(C)(C)[C@H](O[C@H]6OC[C@H](O)[C@@H](O)[C@@H]6O)CC[C@]56CC46CC[C@@]23C)O1 (some centres not stated),Potency,[8],inactive
same,Potency,[9],inactive
CC(C)=CCC[C@](C)(O[C@@H]1O[C@H](CO[C@@H]2O[C@H](CO)[C@@H](O)[C@H](O)[C@H]2O)[C@@H](O)[C@H](O)[C@H]1O)C1CC[C@]2(C)[C@@H]1[C@H](O)CC1[C@@]3(C)CC[C@H](O[C@@H]4O[C@H](CO)[C@@H](O)[C@H](O)[C@H]4O[C@@H]4O[C@H](CO)[C@@H](O)[C@H](O)[C@H]4O)C(C)(C)[C@@H]3CC[C@]12C (some centres not stated),"activity change, negative = inhibition",[8],-31.6% [at 8.32 µM]
same,"activity change, negative = inhibition",[9],14.6% [at 5.42 µM]
O=C(/C=C/c1ccc(O)c2c1[C@H](C(=O)O)[C@@H](c1ccc(O)c(O)c1)O2)O[C@H](Cc1ccc(O)c(O)c1)C(=O)O,Potency,[8],inactive
same,Potency,[9],inactive
C[S+](CC[C@H](N)C(=O)O)C[C@H]1O[C@@H](n2cnc3c(N)ncnc32)[C@H](O)[C@@H]1O (some centres not stated),Potency,[8],inactive
same,Potency,[9],inactive
CCC(/C=C/[C@@H](C)[C@H]1CCC2C3CC=C4C[C@@H](O)CC[C@]4(C)C3CC[C@@]21C)C(C)C (some centres not stated),Potency,[8],inactive
same,Potency,[9],inactive
